Screens: PubChem BioAssay, several laboratories
Mtb bLac sens – beta-lactam sensitization of Mtb H37Rv; inhibition, % at 25 µM; AID 434955; 330,000 compounds, 0.27% hits; M. tuberculosis H37Rv growth with meropenem, percent inhibition;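 further: growth measured after seven days incubation then overnight dye step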
RecA splice inh – inhibitors of M. tuberculosis RecA intein splicing; cell-free RecA intein splicing, fluorescence; 290,000 compounds, 0.75% hits; AID 2221; inhibition, % (concentration not given with the values); P9WHJ3; in the data active means inhibition above about 30%; inconclusive means no clear call, values can overlap the other calls
Target sequence (P9WHJ3 whole entry, looked up, canonical isoform): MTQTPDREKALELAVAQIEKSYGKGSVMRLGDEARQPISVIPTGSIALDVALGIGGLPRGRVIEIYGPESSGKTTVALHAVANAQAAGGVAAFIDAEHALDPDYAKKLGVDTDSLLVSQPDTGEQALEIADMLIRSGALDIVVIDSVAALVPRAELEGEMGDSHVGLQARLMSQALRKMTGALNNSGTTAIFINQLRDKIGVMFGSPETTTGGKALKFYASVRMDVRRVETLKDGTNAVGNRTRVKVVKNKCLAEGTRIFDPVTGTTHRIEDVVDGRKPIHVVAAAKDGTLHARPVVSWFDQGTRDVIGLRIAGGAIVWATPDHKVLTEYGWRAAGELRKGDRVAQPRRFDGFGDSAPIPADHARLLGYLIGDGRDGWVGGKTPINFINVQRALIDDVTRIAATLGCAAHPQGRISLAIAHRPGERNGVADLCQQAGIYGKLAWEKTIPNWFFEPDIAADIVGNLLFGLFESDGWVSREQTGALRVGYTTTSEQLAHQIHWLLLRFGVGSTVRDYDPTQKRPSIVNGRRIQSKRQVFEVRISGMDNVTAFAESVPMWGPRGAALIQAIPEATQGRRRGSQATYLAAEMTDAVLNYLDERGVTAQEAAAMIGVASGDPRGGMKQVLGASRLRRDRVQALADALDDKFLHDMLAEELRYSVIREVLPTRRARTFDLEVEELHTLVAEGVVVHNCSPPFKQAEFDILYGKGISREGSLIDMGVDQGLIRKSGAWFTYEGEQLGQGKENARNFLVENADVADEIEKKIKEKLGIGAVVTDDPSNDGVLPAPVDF
Mtb hypoxia inh – Mtb hypoxia fluorescent reporter inhibition; M. tuberculosis hypoxia-regulated fluorescent reporter, fluorescence; fluorescence inhibition, % (no concentration beside the values); 300,000 compounds, 0.1% hits; in the data active means fluorescence inhibition mostly above about 23%, no sharp cut-off; inactive means mostly below about 17%
CCHFV vOTU inh – blocks the CCHF virus ovarian tumor domain protease. CCHFV vOTU protease, Pep-AMC fluorescence. inhibition, % at 11.5 µM. 370,000 compounds, 0.55% hits; in the data active means inhibition above about 30%
PfHsp40 rescue – compounds rescuing yeast from Plasmodium falciparum HSP40 toxicity; growth rescue, % at 12.5 µM; S. cerevisiae expressing PfHsp40, growth rescue, ATP luminescence; AID 504582; 340,000 compounds, 0.68% hits; in the data active means growth rescue above about 28%, passing the limit was not always enough; inconclusive means no clear call, values can overlap the other calls;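 further: yeast W303a lacking pdr1 and pdr3 grown in galactose medium; growth measured after three days at 30 °C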
GFP chromophore – counter-screen GFP chromophore formation inhibition | shares compounds with RecA splice inh | cell-free GFP chromophore formation, fluorescence | EC50, µM | 2,100 compounds, 83% hits | AID 434968
Each line names hits and unclear results; the compound was inactive in the other large screens (follow-up assays come after a bar, where shown). An excerpt weighted towards active compounds, which were near 1.7% of everything screened. Unless noted, how the calls were made is not given here.

O=C1c2ccccc2C(=O)N1CCCc1cn(CC2CCC(C3CCC(Cn4cc(CCCN5C(=O)c6ccccc6C5=O)nn4)O3)O2)nn1 (stereo unspecified)	none (no result: Mtb bLac sens, RecA splice inh, CCHFV vOTU inh, PfHsp40 rescue)
Cc1[nH][nH]c(=O)c1C(c1cc2c(cc1Br)OCO2)c1c(C)[nH][nH]c1=O	RecA splice inh 95 | GFP chromophore 0.72
Cc1nn(Cc2ccccc2)c2c1C(c1cccnc1)C(C#N)=C(N)O2 (stereo unspecified)	RecA splice inh 73 | GFP chromophore 13
O=C(NC1CC1)C1=CC(c2ccc3c(c2)OCO3)CC(OCCCCO)O1 (stereo unspecified)	none (no result: Mtb bLac sens, RecA splice inh, CCHFV vOTU inh, PfHsp40 rescue)
CCOC(=O)N1C(=O)[C@@](c2ccc(Cl)cc2)(C(C)C)N1C(=O)OCC	RecA splice inh 48.7, PfHsp40 rescue inconclusive (no result: Mtb hypoxia inh) | GFP chromophore 33
O=C(C1=CC(c2ccc(Br)cc2)CC(OCCCCO)O1)N1CCN(Cc2ccc3c(c2)OCO3)CC1 (stereo unspecified)	none (no result: Mtb bLac sens, RecA splice inh, CCHFV vOTU inh, PfHsp40 rescue)
N=c1n(Cc2ccccc2)c2ccccc2n1CC(O)COc1ccc(Cl)cc1Cl (stereo unspecified)	RecA splice inh 31.9 (no result: Mtb bLac sens) | GFP chromophore inactive
Cc1ccc(CN2C(CC3CCCCC3)COCCS2(=O)=O)cc1 (stereo unspecified)	none (no result: Mtb bLac sens, RecA splice inh, CCHFV vOTU inh, PfHsp40 rescue)
CCOC(=O)C1C2COc3ccc(Br)cc3C2N2C(=O)CN(Cc3ccco3)C(=O)[C@@]12C (stereo partly specified)	none (no result: Mtb bLac sens, RecA splice inh, CCHFV vOTU inh, PfHsp40 rescue)
CC1(C)CC(=O)C2=C(C1)OC(N)=C(C#N)C2CCc1ccccc1 (stereo unspecified)	none (no result: RecA splice inh, Mtb hypoxia inh)
O=C(NN=C/C=C\c1ccco1)c1ccccn1	none (no result: Mtb bLac sens, RecA splice inh, CCHFV vOTU inh, PfHsp40 rescue)
Cc1nn(Cc2ccccc2)c2c1C(c1ccncc1)C(C#N)=C(N)O2 (stereo unspecified)	RecA splice inh 67 (no result: Mtb hypoxia inh) | GFP chromophore 18
C/C(CC(=O)N1CCN(C=O)CC1)=N\NC(=O)c1cccc([N+](=O)[O-])c1	RecA splice inh 71.3 (no result: Mtb hypoxia inh) | GFP chromophore 32.5
O=C1C(Cl)=C(N2CCCCCC2)C(=O)N1c1ccccc1	RecA splice inh 36.0 | GFP chromophore 27.9
CCOc1ccc(C=NOCC(=O)Nc2cc(S(=O)(=O)N3CCOCC3)ccc2OC)cc1	none (no result: Mtb bLac sens, RecA splice inh, CCHFV vOTU inh, PfHsp40 rescue)
Cc1nn(Cc2ccccc2)c2c1C(c1ccco1)C(C#N)=C(N)O2 (stereo unspecified)	RecA splice inh 55 (no result: Mtb hypoxia inh) | GFP chromophore 23
CC1=NN(c2ccccc2)C(=O)/C1=C\c1cc(C)n(-c2cccnc2)c1C	RecA splice inh 33 | GFP chromophore 31
Cc1ccc(C=NNc2cc(C)nc(N3CCOCC3)n2)cc1	none (no result: Mtb bLac sens, RecA splice inh, CCHFV vOTU inh, PfHsp40 rescue)
CCSC1(SCC)N=C(N)C2(C#N)C(c3ccc(F)cc3)C12C#N (stereo unspecified)	RecA splice inh 49.7 | GFP chromophore 38.3
O=C(NC1CCCCC1)C(c1cccnc1)N(C(=O)CCl)c1ccc(F)cc1 (stereo unspecified)	RecA splice inh 73 | GFP chromophore 11
Cc1ccc(CSc2nnc(SCC(=O)NN=Cc3ccccc3OCC(=O)O)s2)cc1	none (no result: Mtb bLac sens, RecA splice inh, CCHFV vOTU inh, PfHsp40 rescue)
CC1(C)CC(=O)C2=C(C1)OC(N)=C(C#N)C2c1cccc(OC(=O)c2ccco2)c1 (stereo unspecified)	none
O=C(CNC(=O)c1ccc2c(c1)OCCO2)NN=Cc1ccco1	none (no result: Mtb bLac sens, RecA splice inh, CCHFV vOTU inh, PfHsp40 rescue)
COc1ccccc1/C=C\C(=O)NCC(=O)NN=C(C)c1cccc([N+](=O)[O-])c1	none (no result: Mtb bLac sens, RecA splice inh, CCHFV vOTU inh, PfHsp40 rescue)
Cc1nc2ccccc2c2c1C(=O)N(C)C2=O	RecA splice inh 58.3 | GFP chromophore 18.4
COc1ccc(N2C(=O)C(Cl)=C(Oc3cccc(OC)c3)C2=O)cc1	RecA splice inh 38.8 (no result: CCHFV vOTU inh) | GFP chromophore 20.2
Cc1ccc(SCC(Cc2ccccc2)N2CCC(C)CCC2=O)cc1 (stereo unspecified)	none (no result: Mtb bLac sens, RecA splice inh, CCHFV vOTU inh, PfHsp40 rescue)
COC(=O)C1=C(c2cccc(OC)c2OC)CC2CCC1N2C (stereo unspecified)	none (no result: Mtb bLac sens, RecA splice inh, CCHFV vOTU inh, PfHsp40 rescue)
COC(=O)C1=C(C)NC(=S)NC1c1ccc(OC(=O)c2ccco2)cc1 (stereo unspecified)	RecA splice inh 31 | GFP chromophore inactive
Cc1c(C=CC(=O)c2ccc(C(C)C)cc2)cnn1C	none (no result: Mtb bLac sens, RecA splice inh, CCHFV vOTU inh, PfHsp40 rescue)
CCOC(=O)c1nc(C)n(-c2ccc(Cl)cc2)n1	RecA splice inh 49.0 | GFP chromophore inactive
Cc1nonc1C(=O)NN=Cc1ccccc1	none (no result: Mtb bLac sens, RecA splice inh, CCHFV vOTU inh, PfHsp40 rescue)
CN1CCN(N=C2C(=O)Nc3ccc([N+](=O)[O-])cc32)CC1	none (no result: Mtb bLac sens, RecA splice inh, CCHFV vOTU inh, PfHsp40 rescue)
CCCc1[nH]nc2c1C(c1cc(OC)ccc1F)C(C#N)=C(N)O2 (stereo unspecified)	none
COc1ccc(C(=O)c2c(C(F)(F)F)oc3c2C(=O)c2ccccc2C3=O)cc1	RecA splice inh 86.8 (no result: Mtb hypoxia inh, CCHFV vOTU inh) | GFP chromophore 0.132
COc1cc(/C=C/c2[nH]c(=O)[nH]c(=O)c2[N+](=O)[O-])cc([N+](=O)[O-])c1O	none (not shown: Mtb hypoxia inh)
CC(=O)Nc1ccc(OC(=O)c2ccco2)cc1	RecA splice inh 33 | GFP chromophore inactive
O=[N+]([O-])c1cccc(C=NNc2nccnc2Cl)c1	none (no result: Mtb bLac sens, RecA splice inh, CCHFV vOTU inh, PfHsp40 rescue)
Cc1ccc(C(c2c(C)[nH][nH]c2=O)c2c(C)[nH][nH]c2=O)cc1[N+](=O)[O-]	RecA splice inh 99.1 | GFP chromophore 0.495
CCOc1cc(C(c2c(C)[nH][nH]c2=O)c2c(C)[nH][nH]c2=O)cc(Cl)c1O	RecA splice inh 94.9 | GFP chromophore inactive
N=c1n(Cc2ccc(Cl)cc2)c2ccccc2n1CC(O)COc1ccccc1 (stereo unspecified)	none
O=c1cc(C2CCCCC2)[nH]c(=O)[nH]1	none (no result: Mtb bLac sens, RecA splice inh, Mtb hypoxia inh)
CCOC(=O)NN=C(c1ccccc1)C1CCCCC1	none (no result: Mtb bLac sens, RecA splice inh, CCHFV vOTU inh, PfHsp40 rescue)
CC=C(C)C(=O)OC1C(O)c2c(ccc3ccc(=O)oc23)OC1(C)C (stereo unspecified)	none (no result: Mtb bLac sens, RecA splice inh, CCHFV vOTU inh, PfHsp40 rescue)
O=C(CSC1=NCCS1)Nc1nc2ccccc2s1	none
CCOC(=O)C1=C(C)NC(SCc2cc(=O)[nH][nH]2)=C(C#N)C1c1cccs1 (stereo unspecified)	RecA splice inh 69.9 | GFP chromophore 20.4
O=C(c1cccs1)[C@@H]1[C@@H]2C(=O)N(Cc3ccc4c(c3)OCO4)C(=O)[C@@H]2C2c3ccccc3C=CN21 (stereo partly specified)	RecA splice inh 37.8 (no result: Mtb hypoxia inh, CCHFV vOTU inh, PfHsp40 rescue) | GFP chromophore 4.24
CC1CCCC(=NNC(=O)c2ccccc2-n2cccc2)C1 (stereo unspecified)	none (no result: Mtb bLac sens, RecA splice inh, CCHFV vOTU inh, PfHsp40 rescue)
O=C(Nc1ncc([N+](=O)[O-])s1)c1ccco1	Mtb bLac sens inconclusive, RecA splice inh 30.9 | GFP chromophore 21.1
CCCc1[nH]nc2c1C(c1cccc(OC(=O)c3ccco3)c1)C(C#N)=C(N)O2 (stereo unspecified)	RecA splice inh 58.9 | GFP chromophore 17.8
Cc1ccc(/C=C2\SC(N3CCN(C(c4ccccc4)c4ccccc4)CC3)=NC2=O)o1	RecA splice inh 33.3 | GFP chromophore inactive
CC1(C)OC(=O)C(=NNc2ccccc2)C(=O)O1	none (no result: Mtb hypoxia inh)
CCCCCCCCN1C(=O)[C@H](CC(=O)N2CCOCC2)C[C@@]2(C(=O)OCC)CCCC=C12	none (no result: Mtb bLac sens, RecA splice inh, Mtb hypoxia inh, PfHsp40 rescue)
